The supplement of paper PMC6555819

Test system: VDR:RXRa (NR concentration 270 nM, RXRa partner concentration 90 nM)
Assay: PBM binding z-score (relative to random genomic background probes); higher = stronger binding; sequences stand for … in GC…GCGATTGACAGCGTAGAATGAAGG
Method: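 Protein-binding microarray (Agilent 4x180K custom design, double-stranded 60-nt probes: 5' GC cap, 34-nt variable region, 24-nt constant primer region; full probe sequence given). Purified or IVT nuclear receptor:RXRα heterodimers (3:1 NR:RXRα, mostly 270:90 nM) or homodimers were incubated for 1 h in PBS with 2% milk and no ligand, then detected with Alexa488 antibodies. Fluorescence from o1-orientation probes (~5 replicates averaged) was converted to z-scores against 500 random hg19 background probes. Variable regions are seed direct-repeat (DR0–DR5) sites, all their single-nucleotide variants and half-site ablations.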

| Sequence | PBM binding z-score |
| --- | --- |
| AAAACAGGGTCATCGTAGGCCAGAGTACGCACAG | 5.38 |
| TATCAAAGTTCAAAGGTAACGTAAGTATCCACAC | 5.28 |
| TATTCAGGGTCAAAGGCCAGAGTACGAATGTCGA | 5.12 |
| CATACAGGGTCGGCTAGGCCAGAGTAGGGACGGC | 0.863 |
| CAAACTAGGTCACAAAAGGTCAAAGTCGAATGAC | 6.51 |
| CGAACTAGGTCGAGGACAGTGAATCTCCGCACGC | 0.0505 |
| CCTACTGGGCCATTCAGAGGGCATTGATCATATG | 0.0939 |
| TATACAGGGTCAAAGGCCAAAGTACGAATGTCGA | 5.31 |
| GATACAGGGTCGGCTAGAGGCCAGAGTATGGAAA | 0.547 |
| GATACGGGGTCAAGGCCAGAGTACGCGTATTGAT | 6.27 |
| CCTACGGGGCCACGAAAGGTCATTGATTCAGTGA | 5.53 |
| CGAACTAGGTCGCCAGGACAGTGAAGAGGTTGGA | -0.0336 |
| ACTAGTTGGTCAGCTGAGGTCACACCCAATTCGG | 4.19 |
| CCTCGGAGGTCAACAGGAGGTCAGAGCTGCCAGA | 6.19 |
| AATACAGGGTCATCTTAGGCCAGAGTACGCACAG | 5.31 |
| CCTAGTTGGTCAAGGTCACACCCGCTATAGGTAC | 3.99 |
| ACTTACGGCTCAACGAGGTTATAGCACGCGTATA | 1.53 |
| CCGAATAGGTTACGAGGGGGCATTCAGTGCGAAT | 5.89 |
| GTTACAGGGTCAAGGCCAGAGTACGCGTATTGAT | 4.45 |
| CCTAGCAGGCCAATCTAGGTCACTCAAGGCTTGA | 0.635 |

| Sequence | PBM binding z-score |
| --- | --- |
| CGTCCAAGGTCACGGTCAGTGAAAGAGACTCGAA | 5.13 |
| AGCGAAAGGTCGAGGTGAGTATAGAGAAAGGGAA | 2.71 |
| CGTCCAAGGTCAATGCTAGATCAGTGAAAGCATT | 3.51 |
| GCTTACGGGTCCAAGGTTATAGCATGAATAGAAT | 1.26 |
| TTACCAAGGTCAAGGTCGTTGATCCCTCTGTAGA | 5.5 |
| CCTAGTTGGTCAAGGTCACATACGCTATAGGTAC | 4.04 |
| CGTCCAAGGTCAAGGTCAATGAAAGAGACTCGAA | 5.07 |
| ATATGTAGGTTGGGGTCATTCAGAAAGTAGGGAA | 6.03 |
| ATCGAAAGGTCTAAGGTGAGTATACCCACCCGAA | 0.393 |
| AGAATGAGGTCACCAAAGATCAGGGAAACGCTTG | 5.55 |
| CGAACTAGGTCATCCAGGTCAGTGAATACATTGA | 6.41 |
| CGTCCAAGGTCATTGGAGGTCAGTGAAGACAGAT | 7.03 |
| CCTGCTAGGTCAAAGGTCAGCTAAAGCAGCTCGC | 5.81 |
| TAGCCTAGGTCATGGGCCAGTGTACCACGCGAAC | 2.18 |
| TCTCGGAGGACACTAAAGGTCAGAGCTCGACATC | 3.2 |
| CGAACTAGGTCAAGGGACAGTGAAAGGCGACGTA | 0.899 |
| CGTCAAAGTTCAACTAAGGTTACGTAAAGCACGC | 6.11 |
| AATACAAGGTCATCGTAGGCCAGAGTACGCACAG | 5.17 |
| TAGCCTAGGTCATTCAGGGGCCAGCATAGAAAGC | 2.97 |
| TAGCCTAGGTCACATCGGGCCAGTATACGCTATA | 2.43 |
